From PubChem BioAssay (NCI)
This is part of a sample that, as a whole, favours compounds with a hit. Of some 83,000 tested, about 20% had one in any assay.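 Each cell line was grown in a 96-well plate and treated with one concentration of compound for 48 hours. Values below 10 were considered active.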 The source made the active and inactive calls.

Legend:
Experiment in all cases: NCI-60 one-dose screen, 48 h (100 = growth as untreated, 0 = no growth, -100 = all killed)
Conditions in all cases: 10 µM unless noted
[1] = test system: SK-MEL-2 melanoma
[2] = test system: EKVX NSCLC
[3] = test system: SN12C renal
[4] = test system: UO-31 renal
[5] = test system: TK-10 renal
[6] = test system: ACHN renal
[7] = test system: CAKI-1 renal
[8] = test system: A498 renal
[9] = test system: CCRF-CEM leukemia
[10] = test system: MOLT-4 leukemia
[11] = test system: SR leukemia
[12] = test system: RPMI-8226 leukemia
[13] = test system: OVCAR-8 ovarian
[14] = test system: OVCAR-5 ovarian
[15] = test system: OVCAR-4 ovarian
[16] = test system: SK-OV-3 ovarian
[17] = test system: IGROV1 ovarian
[18] = test system: OVCAR-3 ovarian
[19] = test system: HS 578T breast
[20] = test system: NCI/ADR-RES ovarian

Measured: growth

O=c1c2cc(-c3ccccc3)sc2nc2sc(-c3ccccc3)nn12
inactive: [1] 107% | [2] 97.4% | [3] 104% | [4] 94.2% | [5] 84% | [6] 117% | [7] 102% | [8] 61.3% | [9] 104% | [10] 102% | [11] 99.1% | [12] 92.4% | [13] 104% | [14] 115% | [15] 105% | [16] 108% | [17] 109% | [18] 108% | [19] 96% | [20] 107%

N#Cc1cccc(F)c1
inactive: [1] 103% | [2] 113% | [3] 99.2% | [4] 84.9% | [5] 106% | [6] 95.6% | [7] 94.6% | [8] 129% | [9] 104% | [10] 107% | [11] 98.1% | [12] 113% | [13] 109% | [14] 83.1% | [15] 118% | [16] 111% | [17] 106% | [18] 126% | [19] 107% | [20] 104%

COc1ccc(-c2nn(-c3ccccc3)cc2/C=C2/SC(=S)N(C)C2=O)cc1
active: [6] -0.446% | [15] -24%
inactive: [1] 108% | [2] 74.4% | [3] 34.2% | [4] 16% | [5] 27.7% | [7] 38.5% | [8] 96.9% | [9] 49.6% | [10] 81.3% | [11] 29.3% | [12] 89.8% | [13] 49.8% | [14] 76.3% | [16] 90.8% | [17] 33.3% | [18] 53% | [19] 39.3% | [20] 74.5%

O=c1oc2ccc([N+](=O)[O-])cc2cc1Br
inactive: [1] 106% | [2] 102% | [3] 105% | [4] 88.5% | [5] 105% | [6] 117% | [7] 94.5% | [8] 99.7% | [9] 109% | [10] 98.5% | [11] 85% | [12] 107% | [13] 100% | [14] 109% | [15] 109% | [16] 106% | [17] 119% | [18] 111% | [19] 106% | [20] 108%

C#CCOc1cccc(Nc2ncnc3c(NC(=O)C=C)cccc23)c1
inactive: [2] 55.7% | [4] 25.8% | [6] 23.8% | [7] 25.7% | [8] 32% | [14] 88% | [15] 73.9% | [16] 49% | [17] 31% | [18] 10.9% | [19] 25% | [20] 18.1%
active: [1] 8.09% | [3] 0.801% | [5] -6.1% | [9] 2.68% | [10] 4.11% | [11] 9.57% | [12] -10% | [13] 4.27%

CS(=O)(=O)Nc1cc(-c2ccc3ncnc(Nc4ccc5c(cnn5Cc5ccccn5)c4)c3c2)cnc1Cl
inactive: [1] 61.8% | [2] 80.8% | [3] 72.5% | [4] 64.8% | [5] 65.5% | [6] 88% | [7] 65.4% | [8] 20.4% | [9] 60% | [10] 78.7% | [11] 58.3% | [12] 68.8% | [13] 90.3% | [14] 68.5% | [15] 91.5% | [16] 89.7% | [17] 38.1% | [18] 44.1% | [19] 25.4% | [20] 93.3%

COc1cnc2c(c1)C(=O)c1c-2n(CCCNCCO)c(=O)c2ccncc12
inactive: [2] 19.7% | [5] 15.9% | [7] 28.7% | [9] 11.1% | [17] 15.6% | [19] 23.5% | [20] 58.8%
active: [1] -2.38% | [3] 4.98% | [4] -19.8% | [6] -49.8% | [8] -33.3% | [10] -7.69% | [11] -4.25% | [12] -4.03% | [13] -6.28% | [14] -0.667% | [15] -4.81% | [16] 6.1% | [18] 8.44%

O=C1/C(=C/c2ccc(Cl)c(Cl)c2)CN(C(=O)C(Cl)Cl)C/C1=C\c1ccc(Cl)c(Cl)c1
active: [1] -3.03% | [2] -61.7% | [3] -76% | [4] -99.3% | [5] -50.8% | [6] -100% | [7] -74% | [8] -91.2% | [9] 4.82% | [10] -0.286% | [11] 4.68% | [12] -27.9% | [13] 0.621% | [14] -69.1% | [15] -16.8% | [17] -74.3% | [18] -97.9% | [19] -5.11% | [20] 3.64%
inactive: [16] 25.2%

CCCCOC(=O)OCc1cc(=O)c(O)co1
inactive: [1] 109% | [2] 99.7% | [3] 99.2% | [4] 92.1% | [5] 94.5% | [6] 97.7% | [7] 93.3% | [8] 110% | [9] 109% | [10] 102% | [11] 104% | [12] 106% | [13] 102% | [14] 102% | [15] 104% | [16] 105% | [17] 110% | [18] 114% | [19] 101% | [20] 108%

CS(=O)(=O)Nc1cc(-c2ccc3ncnc(Nc4c(Cl)ccc5c4OCO5)c3c2)cnc1Cl
active: [1] -65.7% | [2] -34.1% | [3] 9.89% | [4] -71.4% | [5] -59.4% | [7] -30.4% | [8] -65.3% | [10] -15.1% | [11] -8.28% | [12] -19.7% | [13] 8.87% | [14] -28.6% | [15] 8.29% | [16] -10.2% | [17] -53.5% | [18] -64.5% | [19] -16.2% | [20] 3.66%
inactive: [6] 11.7% | [9] 11.9%

O=C(N/N=C/c1ccc(F)cc1)c1ccc(C(F)(F)F)nc1Nc1cccc(C(F)(F)F)c1
active: [1] -29.1% | [2] 4.22% | [3] -12.1% | [4] -18.4% | [5] 3.93% | [6] -3.72% | [7] -7.66% | [8] -1.26% | [9] 0.801% | [10] -20.3% | [11] -30.5% | [12] -49.8% | [13] 9.33% | [14] -7.78% | [15] -6.96% | [16] -7.48% | [17] -19.6% | [18] -7.4% | [19] -5.72% | [20] -22.9%

N#CC1=C(N)Oc2c(sc3c(F)cccc23)C1c1ccc(F)cc1 (stereo not given)
active: [1] -4.03% | [20] 4.36%
inactive: [2] 47.3% | [3] 42.4% | [4] 41.9% | [5] 35.8% | [6] 46.6% | [7] 29.1% | [8] 23.2% | [9] 19.8% | [10] 18.4% | [11] 30.6% | [12] 18.1% | [13] 21.4% | [14] 61.5% | [15] 60.8% | [16] 31.8% | [17] 33.9% | [18] 10.9% | [19] 24.6%

O=C1c2ccc3c4ccc5c6c(ccc(c7ccc(c2c37)C(=O)N1CCC[P+](c1ccccc1)(c1ccccc1)c1ccccc1)c64)C(=O)N(CCC[P+](c1ccccc1)(c1ccccc1)c1ccccc1)C5=O
active: [7] 0.659%
inactive: [1] 98.7% | [2] 45.6% | [3] 70.5% | [4] 80.7% | [5] 141% | [6] 104% | [8] 78.1% | [9] 45.9% | [10] 46.1% | [11] 35.9% | [12] 21.3% | [13] 50.4% | [14] 74.1% | [15] 75.9% | [16] 91.7% | [17] 29.6% | [18] 37.4% | [19] 81.2% | [20] 97.2%

COc1cc2c(c(OC)c1OC)CCC(c1cccc(C(=O)Nc3cccc(Br)c3)c1)O2 (stereo not given)
inactive: [1] 76.8% | [2] 50.4% | [3] 55.9% | [4] 54.7% | [5] 78.7% | [6] 84.3% | [7] 57.8% | [8] 28.8% | [9] 69% | [10] 49.4% | [11] 35.6% | [12] 50% | [13] 81.1% | [14] 81.3% | [15] 55% | [16] 78% | [17] 81.8% | [18] 74.7% | [19] 66.7% | [20] 79.6%

Cc1ccc(NC(=S)NNC(=S)NNc2ccccc2)cc1C
inactive: [1] 91.2% | [2] 108% | [3] 101% | [4] 77.2% | [5] 104% | [6] 99.1% | [7] 95% | [8] 93.7% | [9] 44.4% | [10] 45% | [11] 56.8% | [12] 78.9% | [13] 98.2% | [14] 105% | [15] 114% | [16] 104% | [17] 98.5% | [18] 73.9% | [19] 94.4% | [20] 110%
